Test results: PubChem BioAssay (NCI)
The panel holds about 79,000 compounds, 15% with a hit somewhere; the sample as a whole holds those more often. Activity calls are given as the source filed them. Rule as the data show it: active = growth inhibition above about 70%; inactive = the rest.

Experiments:
[1] = NCI Yeast Anticancer Drug Screen. Data for the rad52 strain (AID 147);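 also: 0% = growth of vehicle-treated control cultures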; settings: S. cerevisiae rad52 mutant growth inhibition, stronger effect = higher value
Summary of the method: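 Screen used a yeast mutant impaired in DNA repair. After compound exposure, growth was measured. Values reflect inhibition compared with vehicle-treated cells.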

[2] = NCI Yeast Anticancer Drug Screen. Data for the wt1 strain (AID 149);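 also: 0% = growth of vehicle-treated wt1 cultures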; settings: S. cerevisiae wt1 strain (SPY 50644) growth inhibition, stronger effect = higher value
Summary of the method: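 Measured: growth of wt1 yeast under compound versus vehicle treatment, reported as inhibition.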

[3] = NCI Yeast Anticancer Drug Screen. Data for the rad50EPP+ strain (AID 151);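 also: 0% = growth of vehicle-treated control cultures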; settings: S. cerevisiae rad50 mutant strain, stronger effect = higher value
Summary of the method: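 Exposing the rad50EPP+ strain to each compound, growth was compared with vehicle-only cultures to give inhibition.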

[4] = NCI Yeast Anticancer Drug Screen. Data for the rad50 strain (AID 155);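 also: 0% = growth of vehicle-only cultures of the same strain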; settings: S. cerevisiae rad50 strain growth inhibition, stronger effect = higher value
Summary of the method: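 Growth of the mutant yeast was measured after compound exposure and referenced to vehicle-treated cultures.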

[5] = NCI Yeast Anticancer Drug Screen. Data for the mec2-1 strain (AID 157); settings: S. cerevisiae mec2-1 strain, stronger effect = higher value
Summary of the method: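 Readout is yeast growth inhibition, normalised to vehicle-treated controls, in the mec2-1 strain exposed to compound.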

[6] = NCI Yeast Anticancer Drug Screen. Data for the rad14 strain (AID 159);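 also: 0% = growth of vehicle-treated control cultures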; settings: S. cerevisiae rad14 strain growth inhibition, stronger effect = higher value
Summary of the method: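 Here, inhibition of yeast growth was measured after compound exposure, using a strain with a genetic defect in DNA damage repair and vehicle-treated cultures as the reference.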

[7] = NCI Yeast Anticancer Drug Screen. Data for the sgs1 mgt1 strain (AID 161);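 also: 0% = growth of cultures given vehicle only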; settings: S. cerevisiae sgs1 mgt1 strain, stronger effect = higher value
Summary of the method: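 This yeast growth screen uses a strain with defined DNA-repair lesions; compound-treated growth is compared with vehicle-treated growth.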

[8] = NCI Yeast Anticancer Drug Screen. Data for the CLN2oe strain (AID 163);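 also: 0% = growth of vehicle-only control cultures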; settings: S. cerevisiae CLN2oe strain, stronger effect = higher value
Summary of the method: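 Values reflect how much compound exposure reduced yeast growth, referenced to vehicle-exposed cells. Assay organism is a strain with a defined genetic change affecting cell-cycle control.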

[9] = NCI Yeast Anticancer Drug Screen. Data for the cln2 rad14 strain (AID 165);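 also: 0% = growth equal to vehicle treated cultures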; settings: S. cerevisiae cln2 rad14 strain, stronger effect = higher value
Summary of the method: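 Relative to vehicle controls, growth inhibition of compound-treated cln2 rad14 yeast was recorded.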

[10] = NCI Yeast Anticancer Drug Screen. Data for the bub3 strain (AID 167); settings: S. cerevisiae bub3 mutant strain, stronger effect = higher value
Summary of the method: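 Whole-cell yeast assay. The mutant strain was incubated with compounds, and growth inhibition was determined by comparison with vehicle-treated cells.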

[11] = NCI Yeast Anticancer Drug Screen. Data for the wt2 strain (AID 169);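 also: 0% = growth of vehicle-treated yeast cultures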; settings: S. cerevisiae wt2 strain growth inhibition, stronger effect = higher value
Summary of the method: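 Values express reduction in yeast growth under compound treatment, referenced to vehicle-treated cells.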

[12] = NCI Yeast Anticancer Drug Screen. Data for the mlh1 strain (AID 171);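 also: 0% = growth of vehicle-treated control cultures of the same strain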; settings: S. cerevisiae mlh1 strain growth inhibition, stronger effect = higher value
Summary of the method: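 Steps: expose the defined-mutant yeast strain to compound; expose a parallel culture to vehicle; measure growth; express compound effect as inhibition relative to the vehicle culture.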

[13] = NCI Yeast Anticancer Drug Screen. Data for the sgs1 strain (AID 173);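 also: 0% = growth of vehicle-only control cultures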; settings: S. cerevisiae sgs1 mutant, stronger effect = higher value
Summary of the method: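 Treat defined-mutant yeast with compound; measure growth; calculate inhibition relative to vehicle-treated cells.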

[14] = NCI Yeast Anticancer Drug Screen. Data for the mlh1 rad18 strain (AID 175); settings: S. cerevisiae mlh1 rad18 strain growth inhibition, stronger effect = higher value
Summary of the method: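 Test agents were incubated with a yeast strain of defined genotype (DNA damage repair defect). Inhibition of growth was derived by comparison with vehicle-exposed cultures.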

[15] = NCI Yeast Anticancer Drug Screen. Data for the rad18 strain (AID 177); settings: S. cerevisiae rad18 mutant growth inhibition, stronger effect = higher value
Summary of the method: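 A genetically defined yeast mutant impaired in DNA damage repair was treated with test compounds, then its growth was measured against cultures receiving vehicle alone.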

[16] = at 5.0 µM (retest, dose inferred, filed as 0.5)
[17] = at 50.0 µM (retest, dose inferred, filed as 5.0)

Measured: growth inhibition

Cc1cc(NCCCN(C)C)c2ccc3c(ccc4c(NCCCN(C)C)cc(C)nc43)c2n1
inactive: [1]; at 1.2 µM 6% | [1]; at 3.7 µM 21% | [1]; at 11.0 µM 17% | [1]; at 33.0 µM 19% | [1]; at 100.0 µM 47% | [2]; at 1.2 µM 22% | [2]; at 3.7 µM 18% | [2]; at 11.0 µM 15% | [2]; at 33.0 µM 9% | [2]; at 100.0 µM 27% | [3]; at 1.2 µM 6% | [3]; at 3.7 µM 6% | [3]; at 11.0 µM 11% | [3]; at 33.0 µM -26% | [3]; at 100.0 µM 22% | [4]; at 1.2 µM 21% | [4]; at 3.7 µM 17% | [4]; [16] 11% | [4]; at 11.0 µM 17% | [4]; at 33.0 µM 21% | [4]; at 50.0 µM 55.9% | [4]; at 100.0 µM 59% | [5]; at 1.2 µM 7% | [5]; at 3.7 µM 15% | [5]; [16] 5% | [5]; at 11.0 µM 11% | [5]; at 33.0 µM 12% | [5]; [17] 31% | [5]; at 50.0 µM 25.6% | [5]; at 100.0 µM 35% | [6]; at 1.2 µM 2% | [6]; at 3.7 µM 3% | [6]; at 11.0 µM 15% | [6]; at 33.0 µM 22% | [6]; at 100.0 µM 58% | [7]; [16] 7% | [7]; at 50.0 µM 18.6% | [8]; at 1.2 µM -7% | [8]; at 3.7 µM -4% | [8]; at 11.0 µM -1% | [8]; at 33.0 µM 17% | [8]; at 100.0 µM 52% | [9]; [16] 8% | [9]; [17] 57% | [9]; at 50.0 µM 19.1% | [10]; at 1.2 µM 1% | [10]; at 3.7 µM 11% | [10]; [16] 1% | [10]; at 11.0 µM 9% | [10]; at 33.0 µM 5% | [10]; [17] 31% | [10]; at 50.0 µM 11.3% | [10]; at 100.0 µM 22% | [11]; at 1.2 µM -57% | [11]; at 3.7 µM -39% | [11]; at 11.0 µM -63% | [11]; at 33.0 µM -40% | [11]; at 100.0 µM 25% | [12]; at 1.2 µM 15% | [12]; at 3.7 µM 18% | [12]; at 11.0 µM 23% | [12]; at 33.0 µM 25% | [12]; at 100.0 µM 37% | [13]; at 1.2 µM 3% | [13]; at 3.7 µM 10% | [13]; at 11.0 µM 7% | [13]; at 33.0 µM 8% | [13]; at 100.0 µM 46% | [14]; [16] 10% | [14]; at 50.0 µM 9.8% | [15]; at 1.2 µM 10% | [15]; at 3.7 µM 4% | [15]; at 11.0 µM 2% | [15]; at 33.0 µM -8% | [15]; at 100.0 µM 34%
active: [4]; [17] 90% | [7]; [17] 81% | [14]; [17] 85%
